This is an account of results in PubChem BioAssay (NCI).

What all share (test): NCI-60 one-dose screen, 48 h (100 = growth as untreated, 0 = no growth, -100 = all killed)
Common to all, as to conditions: 10 µM

The subject of test [1] is HCT-15 colon.
Test [2] has as its system HT29 colon.
Test [3] deals with SNB-75 CNS.
In test [4] the test system is SNB-19 CNS.
In test [5] the test system is U251 CNS.
The subject of test [6] is PC-3 prostate.
The subject of test [7] is SK-MEL-5 melanoma.
The test system of test [8] is UACC-62 melanoma.
Test [9] relates to LOX IMVI melanoma.
Test [10] deals with SK-MEL-28 melanoma.

The panel holds about 83,000 compounds, 20% with a hit somewhere; the sample as a whole holds those more often.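 A percent growth of 40 corresponds to 60% growth inhibition; 0 means no net growth; -100 means all cells died. Active threshold: below 10.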 A number with no mark means an inactive call. The source made the active and inactive calls.

On to `Cc1ccc(NC(=S)NNC(=S)Nc2ccc(C)cc2)cc1`, for which the growth in test [1] was 44.1%; in test [2], 82.6%; in test [3], 40.2%; in test [4] it was 65.4%; in test [5], 56.8%; in test [6] it was 77.2%. Also, the growth in [7] is 55.6%; in test [8], 48.2%; in test [9], 75.3%; in test [10] it was 70.8%.

As to `C[N+]1(CCCCC[N+]2(C)CCCC2)CCCC1`, the growth in test [1] was 103%; in test [2], 102%; in [3], 110%; in [4] it was 96.8%; in test [5] it was 108%; in test [6] it was 86.3%. Besides, the growth in test [7] is 103%; in [8], 102%; in [9], 105%; in test [10], 105%.

On to `CC(C)=CCC/C(C)=C/CC/C(C)=C/CC/C=C(\C)CC/C=C(\C)CCC(=O)Nc1ccn(C2OC(CO)C(O)C2(F)F)c(=O)n1` (stereo not given), for which the growth is 50.9% in test [1]; 36.2% in test [2]; 4.15% (active) in [3]; 23.4% in test [4]; 20.5% in test [5]; 37.2% in test [6]. The growth in test [7] was -63.4% (active); in [8], 22%; in [9], 5.76% (active); in [10] it was 60%.

Regarding `COC(=O)C1(O)NC(=C(C#N)C#N)C(C#N)=C1C(=O)c1ccc(OC)c(OC)c1` (stereo not given), the growth in [1] was 105%; in [2], 99.6%; in test [3], 94.5%; in [4], 97.1%; in test [5], 92.5%; in [6], 76.9%. The growth in test [7] is 101%; in [8], 99.3%; in test [9], 99.4%; in test [10], 120%.

As for `Nc1ncnc2c1ncn2C1(CO)OCC(O)C(O)C1O` (stereo not given), the growth in [1] was 105%; in test [2], 88.8%; in [3], 90.6%; in [4] it was 103%; in test [5], 101%; in test [6], 103%. The growth in test [7] was 103%; in test [8] it was 105%; in [9], 94.4%; in [10] it was 105%.

As for `N#Cc1c(-c2ccc(Cl)cc2)csc1NC(=O)Nc1ccc(Cl)c(C(F)(F)F)c1`, the growth in test [1] was 4.52% (active); in test [2], 1.62% (active); in test [3], 36.5%; in [4] it was 31.6%; in [5], 2.57% (active); in test [6], 1.89% (active). Besides, the growth in test [7] was -24.2% (active); in test [8] it was 16.2%; in [9], 11.7%; in [10], 28.4%.

Consider `Oc1ccc(/C=N/N=C2c3ccccc3-c3ccccc32)c(O)c1`, for which the growth in test [1] was 46.4%; in test [2], 97.5%; in test [3] it was 73.1%; in test [4], 80.3%; in test [5] it was 78.7%; in [6], 72.9%. The growth in test [7] is 25.8%; in test [8], 58.6%; in test [9], 70.3%; in [10], 74.5%.

Regarding `Nc1ccc(CC[C@H]2CCC/C=C/[C@@H]3C[C@H](O)C[C@H]3[C@H](O)/C=C/C(=O)O2)cc1`, the growth in test [1] was 6.58% (active); in test [2] it was -39.8% (active); in [3], 32.3%; in test [4], 29.5%; in test [5] it was 15.8%; in test [6], 12.9%. In addition, the growth in test [7] was -84.9% (active); in test [8], 11.7%; in test [9], -74.4% (active); in test [10] it was 5.16% (active).

As for `CC(CN(C)C)Oc1ccccc1NC1=C(Cl)C(=O)C(Nc2ccccc2OC(C)CN(C)C)=C(Cl)C1=O` (stereo not given), the growth is -79% (active) in test [1]; -70.1% (active) in test [2]; 35% in test [3]; 3.85% (active) in test [4]; -84.2% (active) in [5]; 3.47% (active) in test [6]. Besides, the growth in test [7] is -95.8% (active); in test [8] it was -84.5% (active); in test [9], -80.6% (active); in [10], -64.9% (active).

Turning to `Cc1nn(-c2ccc(-c3ccc(OC(F)(F)F)cc3)cc2)c2nc(Cc3ccccc3)nc(N)c12`, the growth in test [1] is 76.9%; in test [2] it was 59.6%; in test [3] it was 34.9%; in test [4], 39.3%; in test [5], 20.7%; in test [6] it was 64.4%. The growth in test [7] was 87.7%; in [8], 85.6%; in test [9], 31%; in test [10] it was 103%.

Take `COc1ccc(C(=O)CC(CC(=O)c2ccc(OC)cc2)c2c(C)nn(-c3ccccc3)c2Cl)cc1`: the growth in test [1] is 100%; in [2], 87%; in [3], 91.3%; in test [4], 93.3%; in test [5], 102%; in test [6] it was 85.6%. The growth in test [7] was 90.2%; in test [8] it was 88.3%; in test [9] it was 83.3%; in test [10] it was 105%.

`CC(=O)C1CCC2C3CC=C4CC(SC(=N)N)CCC4(C)C3CCC12C` (stereo not given): the growth in [1] was 16.3%; in test [2] it was 11%; in test [3] it was 55.4%; in [4], 64.2%; in test [5], 30.5%; in [6], 33%. For the same compound, the growth was 15.6% in test [7], 64.4% in test [8], -56% (active) in test [9] and 61.5% in test [10].

Take `C=C(NC(=O)C(=C)NC(=O)c1csc(C2=NC3c4csc(n4)C4NC(=O)c5csc(n5)C(C(C)(O)C(C)O)NC(=O)C5CSC(=N5)C(=CC)NC(=O)C(C(C)O)NC(=O)c5csc(n5)C3(CC2)NC(=O)C(C)NC(=O)C(=C)NC(=O)C(C)NC(=O)C(C(C)CC)NC2C=Cc3c(C(C)O)cc(nc3C2O)C(=O)OC4C)n1)C(N)=O` (stereo not given): the growth in test [1] is 36.9%; in [2] it was 3.8% (active); in test [3], 66.7%; in test [4], 66.6%; in test [5], 8.08% (active); in [6] it was 63.7%. In addition, the growth in test [7] is -5.61% (active); in test [8] it was -17% (active); in [9] it was -7.87% (active); in test [10] it was -34.5% (active).
